Data published in PubChem BioAssay AID2289 (National Center for Advancing Translational Sciences (NCATS), 2010).
“And” between values parts separate entries of the source, which are not always exact repeats. Equal entries are not always repeated. Out of some 340,000 compounds screened, about 3,300 (0.97%) were called active. Roughly 9% stayed inconclusive and do not appear here. The call rests on the fitted dose curve; in most records, active means well fitted inhibition curve with a large enough effect; inconclusive means small, poorly fitted or top-dose-only effect, or effect the other way; inactive means flat fitted curve, though single readings scatter. This is one part of the list.

assay: qHTS Assay for Modulators of miRNAs and/or Inhibitors of miR-21; settings: HeLa miR-21-FLuc reporter, luciferase luminescence, 48 h; actives lower the signal; further: nearly all actives have a fitted effect of over 55% in size
How it was run: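 HeLa miR-21-FLuc reporter line, endogenous miR-21; 2000 cells/well in DMEM/10% FBS; compound titration up to ~40uM final, 48 h, 37 degree Celsius; luciferase detection reagent, 15 min lysis, CCD luminescence.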
Potency means the concentration at half of the fitted maximal effect.

Potency, active:
Cc1ccc(-c2nc(C#N)c(NCc3ccco3)o2)cc1 4.14 µM, c1ccc(SCc2nc3ccccc3s2)nc1 3.69 µM, Cc1ccn2c(Nc3ccc4c(c3)OCCO4)c(-c3ccc(Cl)s3)nc2c1 13.1 µM, Fc1ccccc1-n1ncc2c1ncn1nc(-c3ccccc3Cl)nc21 0.736 µM, Brc1ccc2oc(-c3ccn[nH]3)cc2c1 2.93 µM, CN(C)/C=C/C(=O)c1cnc(-c2cccc(Cl)c2)s1 18.5 µM, O=C(c1ccc(F)cc1)N1CCC(n2nnc3ccccc32)CC1 5.85 µM, Cc1ccc2nc(-c3ccc(Cl)c(NC(=O)c4ccc5c(c4)OCCO5)c3)oc2c1 7.36 µM, Cc1ccc(SCC(=O)N2CCc3ccccc32)cc1 14.7 µM, NC(=O)c1ccc(NC(=O)c2cnc3ccccc3n2)cc1 7.36 µM, O=C(c1cc(-c2cccc(Cl)c2)on1)N1CCCC1 3.69 µM, CCOC(=O)C1=NN(c2ccc(Cl)cc2)C(=O)C1 6.56 µM, COc1ccc(-c2nc3c(Br)c(N)c(Br)cc3o2)cc1 2.07 µM, O=C1C(C=NCCN2CCOCC2)=C(O)c2ccccc21 8.26 µM, Cc1nn2c(N)c(C#N)cnc2c1-c1ccccc1 16.5 µM, COc1ccc(NC(=O)c2cc(C(C)C)on2)c(OC)c1 3.69 µM, COc1ccc(Nc2nc(N)nc(CSC(=S)N3CCOCC3)n2)cc1 16.5 µM, Nc1c(C(=O)N2CCCCC2)sc2nc3c(cc12)CCCC3 1.31 µM, O=C(O)c1cccc(N/N=C/c2ccc(F)c(F)c2)c1 0.233 µM, COc1cccc(C(=O)Nc2ccc(C(F)(F)F)n(C)c2=O)c1 1.47 µM, Cn1c(=O)n(C)c2cc(NS(=O)(=O)c3ccc(F)cc3)c(NCc3ccccc3)cc21 9.27 µM, COCCC1CCCCN1C(=O)c1ccc2nc(Cc3ccccc3F)oc2c1 (configuration not stated) 4.14 µM, O=C(NCC1CCCO1)c1sc2ccccc2c1Cl (configuration not stated) 3.29 µM, COC(=O)c1ccc(COc2ccc(C)c(C)c2)o1 14.7 µM, Cc1ccc(-c2nc3cccnc3s2)cc1NS(C)(=O)=O 4.14 µM, CC1Oc2ccccc2N(CC(=O)NCc2ccccc2)C1=O (configuration not stated) 9.27 µM, O=C(Nc1ccccc1F)N1CCc2ccccc2C1 4.65 µM, Cc1ccc2c(CN3CCC(C)CC3)cc(=O)oc2c1 5.21 µM, COc1ccc(NC(=O)c2ccco2)c([N+](=O)[O-])c1 7.36 µM, COC(=O)c1ccc(N2CCC(C)CC2)c(N)c1 4.14 µM, Cc1ccc(-n2c(C)c(C)c3c(NCCO)ncnc32)cc1 13.1 µM, O=C(N/N=C/C(Cl)=C/c1ccccc1)c1ccccc1F 8.26 µM, COC(=O)C1C(=O)c2c([nH]c(C(=O)OC3CCCC3)c2C)CC1C (configuration not stated) 1.47 µM, CCc1ccc(-n2nnc(-c3nc(-c4cccs4)no3)c2N)cc1 1.17 µM, CC(=O)Nc1ccc(-c2csc(NCc3ccco3)n2)cc1 4.14 µM, COc1ccccc1C(=O)NC(=O)Nc1cccc(Cl)c1 0.736 µM, CC(C)Oc1ccc2c(=O)c(-c3ccccc3)coc2c1 0.464 µM, CCOC(=O)CSc1nc2cc(OCC)ccc2cc1C#N 4.65 µM, O=C(NC12CC3CC(CC(C3)C1)C2)c1ccc(-c2ccc(Br)cc2)o1 7.36 µM, CCOC(=O)c1cc2c(nc1N)CC(C)(CC)OC2 (configuration not stated) 7.36 µM, Cc1cc(O)c(C2=Nc3ccccc3SC(c3ccc(Cl)cc3)C2)c(=O)o1 (configuration not stated) 1.65 µM, Cc1ccc2c3c([nH]c2c1C)-c1nonc1CC3 7.36 µM, COc1ccc(-n2c(C)cc(/C=C3\SC(=O)NC3=O)c2C)cc1 5.85 µM, O=C1NC(=S)N/C1=C\c1ccc(N2CCOCC2)cc1 13.1 µM, Cc1cc(N2CCOCC2)ccc1/C=C1/SC(=O)NC1=O 4.65 µM, Cc1ccc(-n2c(C)cc(/C=C3\SC(=O)NC3=O)c2C)cc1 1.47 µM, Cc1ccc(/C=N/NC(=O)CSc2nc3ccccc3o2)cc1 11.7 µM, CCOc1cccc2cc(-c3csc(NC(=O)CCC(=O)NCCCN4CCC(C)CC4)n3)c(=O)oc12 1.17 µM, CCOc1ccc(/C=C/c2nc(C#N)c(N(C)C)o2)cc1 0.329 µM, COc1ccccc1/C=C/c1nc(C#N)c(N(C)C)o1 927 nM and 1.65 µM, CN(C)c1oc(/C=C/c2ccccc2)nc1C#N 5.85 µM, COc1ccc(Nc2oc(/C=C/c3ccccc3OC)nc2C#N)cc1 13.1 µM, CCN1C(=O)/C(=C/C=C2/SCCN2C)SC1=S 0.185 µM, CCCCN1C(=O)/C(=C/C=C2\SCCN2C)SC1=S 5.21 µM, CN1C(=O)/C(=C/C=C2\SCCN2C)SC1=S 0.464 µM, Cc1nc(NC(=O)c2cc3c(s2)CCCCC3)sc1C(=O)N(C)C 7.36 µM, Fc1cccc(C2NN=C(c3ccccc3)S2)c1 (configuration not stated) 0.585 µM, O=C1NN(c2ccccc2)C(=O)/C1=C/c1coc2ccccc2c1=O 4.65 µM, CC1CCCCN1Cc1c(O)ccc2c(=O)c(-c3ccc(Cl)cc3)coc12 (configuration not stated) 18.5 µM, Fc1ccc(OCc2cc(-c3ccccc3)no2)cc1 4.14 µM, COc1ccc(-c2cc(COc3ccccc3)on2)cc1 9.27 µM, CCCCNC(=O)c1nnn(-c2ccccc2)c1N 16.5 µM, CC(C)N1C(=O)S/C(=C\c2ccc(-c3ccc(Cl)c(C(=O)O)c3)o2)C1=O 0.293 µM, CCN=C1S/C(=C\c2ccc(-c3cccc(C(=O)O)c3)o2)C(=O)N1CC 0.656 µM, C#CCN1C(=O)S/C(=C\c2ccc(-c3ccc(C(=O)O)cc3C)o2)C1=O 3.29 µM, COC(=O)C(C)N1C(=O)S/C(=C\c2ccc(-c3ccc(C(=O)O)cc3C)o2)C1=O (configuration not stated) 6.56 µM, COc1ccc(OC)c2c(N3CC(C)OC(C)C3)cc(C(F)(F)F)nc12 (configuration not stated) 6.56 µM, O=C(Nc1ccccn1)c1sc2cccc(F)c2c1Cl 0.165 µM, Brc1cc(Br)c2nc(-c3ccc(N4CCOCC4)cc3)ccc2c1 14.7 µM, N#C/C(=C\c1cccnc1)c1nc2c(s1)CCCC2 2.61 µM, Cc1cc(NC(=O)CCSc2ccccc2)ccc1Br 16.5 µM, CCc1ccc(NC(=O)CSc2ccccn2)cc1 10.4 µM, CCc1ccc(NC(=O)CSc2ccc3nc(-c4ccc(OC)cc4)cn3n2)cc1 0.736 µM, CCc1ccc(NC(=O)CSc2nncn2-c2cccnc2)cc1 16.5 µM, Cc1ccc(NC(=O)CCSc2ccccn2)cc1 4.14 µM, Cc1cc(OCC(=O)N2CCCCCC2)ccc1[N+](=O)[O-] 5.85 µM, O=C(CCc1ccccc1)Nc1ccccc1[N+](=O)[O-] 14.7 µM, O=C(NC(=S)Nc1ccccc1[N+](=O)[O-])c1ccccc1 9.27 µM, Cc1ccc(NC(=O)c2sccc2C)cc1[N+](=O)[O-] 4.14 µM, O=C(Nc1ccccn1)Nc1ccccc1[N+](=O)[O-] 9.27 µM, Cc1ccc(NC(=O)C2C3CCCCC32)cc1[N+](=O)[O-] (configuration not stated) 13.1 µM, Cc1ccc(NC(=O)c2ccc(C(C)(C)C)cc2)cc1[N+](=O)[O-] 5.21 µM, Cc1cc(NC(=O)c2ccccc2[N+](=O)[O-])ccc1Br 7.36 µM, CC(C)COc1ccc(C(=O)Nc2ccccc2[N+](=O)[O-])cc1 8.26 µM, CC(C)(C)c1ccc(C(=O)Nc2ccc([N+](=O)[O-])cn2)cc1 0.464 µM, CC(C)(C)c1ccc(NC(=O)c2ccccc2)c([N+](=O)[O-])c1 0.736 µM, CC(C)(C)c1cc(NC(=O)c2cccc([N+](=O)[O-])c2)no1 1.47 µM, O=C(Nc1ccccn1)c1cc2cc([N+](=O)[O-])ccc2s1 0.826 µM, Clc1ccc(-c2noc(CN3CCOCC3)n2)cc1 16.5 µM, c1ccc(OCCOc2cccc3cccnc23)cc1 13.1 µM, O=[N+]([O-])c1ccccc1OCCCOc1cccc2cccnc12 5.21 µM, COc1cccc(OC)c1OCCCOc1cccc2cccnc12 7.36 µM, Brc1ccccc1OCCOc1cccc2cccnc12 11.7 µM, CC(C)Sc1nc(SCC(=O)O)c2c3c(sc2n1)COC(C)(C)C3 9.27 µM, COCCCNC(=O)C1CCN(C(=O)c2oc3cc4sc(N(C)C)nc4cc3c2C)CC1 14.7 µM, Cc1ccc(C)c(NC(=S)c2ccc3ccccc3n2)c1 1.65 µM, Cc1ccccc1NC(=S)c1ccc2ccccc2n1 7.36 µM, N/C(=N\OC(=O)COc1ccc2ccccc2c1Br)c1ccncc1 16.5 µM, N/C(=N\OC(=O)COc1ccc2ccccc2c1Br)c1ccccn1 7.36 µM, CCOC(=O)c1c(NC(=O)CN2CCN(C)CC2)sc(C(=O)Nc2ccccc2)c1C 18.5 µM, COc1cc(/C=N/NS(=O)(=O)c2ccc3ccccc3c2)ccc1OCc1ccc(C(=O)O)cc1 0.414 µM, COc1cc(/C=N/NS(=O)(=O)c2ccc(C)cc2)ccc1OCc1cccc(C(=O)O)c1 0.464 µM
